This note sets out measurements from PubChem BioAssay.

Assay [1] has as its system Plasmodium falciparum Sir2 (PF13_0152, Sir2A). Put plainly: pfSir2 binders on small-molecule microarrays, primary screen, biochemical, small-molecule microarray, 635 nm fluorescence (AID 1098).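 Also: score merges spot fluorescence intensity with its signal-to-noise ratio.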 The note with it: small-molecule microarray binding, fluorescence 635 nm; higher = more signal.
The nature of assay [2]: small-molecule microarray binders of probe aDKK1, primary screen, biochemical, biotinylated probe, 635/667 nm fluorescence (AID 1099).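 Also: score merges 667nm spot fluorescence with signal to noise across triplicate slides.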 The settings on record: higher = more signal.
The nature of assay [3]: small-molecule microarray binders of probe aCHRDL2, primary screen, biochemical, biotinylated probe, 635/667 nm fluorescence (AID 1100). The note with it: higher = more signal.
Assay [4] in a line: splicing luciferase reporter signal modulators, primary screen, spliceosome inhibition project, cell-based, HEK293, splice +/- reporter (AID 1101).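 Also: HEK293 cells carrying a splicing-competent luciferase reporter gene; test concentration not given here.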 The note with it: luminescence, 24 h, higher = more signal, called active from +8 up or from −8 down. Background: In a reporter assay the amount or activity of a reporter protein is the signal.
Assay [5] deals with Fibroblast growth factor 10 (Homo sapiens) (UniProt O15520). In words: FGF10 binders on small-molecule microarrays, primary screen, biochemical, small-molecule microarray, 635 nm fluorescence (AID 1102). The settings on record: FGF10 binding, fluorescence 635 nm, higher = more signal.
Sequence of Fibroblast growth factor 10 (Homo sapiens) (O15520 whole entry, looked up): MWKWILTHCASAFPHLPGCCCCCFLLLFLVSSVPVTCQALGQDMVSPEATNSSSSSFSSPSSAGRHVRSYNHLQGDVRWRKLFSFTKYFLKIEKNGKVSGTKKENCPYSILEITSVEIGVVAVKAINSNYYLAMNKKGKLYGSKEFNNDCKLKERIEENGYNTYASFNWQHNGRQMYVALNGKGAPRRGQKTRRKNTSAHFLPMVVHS
In assay [6] the test system is glycogen synthase kinase-3 (GSK3A per assay name; protocol says GSK3B). Put plainly: GSK3 binders on small-molecule microarrays, primary screen, biochemical, small-molecule microarray, 635 nm fluorescence, GSK3A (AID 1103). Also: the record names both GSK3A and GSK3B. The settings on record: small-molecule microarray binding, fluorescence 635 nm; higher = more signal.
In assay [7] the target is Epidermal growth factor receptor (Homo sapiens) (UniProt P00533). Put plainly: EGFR binders on small-molecule microarrays, primary screen, biochemical, small-molecule microarray, 635 nm fluorescence (AID 1104).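 Also: score merges 667 nm emission intensity with spot signal to noise over triplicate slides.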 The settings on record: EGFR binding, higher = more signal.
Sequence of Epidermal growth factor receptor (Homo sapiens) (P00533 whole entry, looked up): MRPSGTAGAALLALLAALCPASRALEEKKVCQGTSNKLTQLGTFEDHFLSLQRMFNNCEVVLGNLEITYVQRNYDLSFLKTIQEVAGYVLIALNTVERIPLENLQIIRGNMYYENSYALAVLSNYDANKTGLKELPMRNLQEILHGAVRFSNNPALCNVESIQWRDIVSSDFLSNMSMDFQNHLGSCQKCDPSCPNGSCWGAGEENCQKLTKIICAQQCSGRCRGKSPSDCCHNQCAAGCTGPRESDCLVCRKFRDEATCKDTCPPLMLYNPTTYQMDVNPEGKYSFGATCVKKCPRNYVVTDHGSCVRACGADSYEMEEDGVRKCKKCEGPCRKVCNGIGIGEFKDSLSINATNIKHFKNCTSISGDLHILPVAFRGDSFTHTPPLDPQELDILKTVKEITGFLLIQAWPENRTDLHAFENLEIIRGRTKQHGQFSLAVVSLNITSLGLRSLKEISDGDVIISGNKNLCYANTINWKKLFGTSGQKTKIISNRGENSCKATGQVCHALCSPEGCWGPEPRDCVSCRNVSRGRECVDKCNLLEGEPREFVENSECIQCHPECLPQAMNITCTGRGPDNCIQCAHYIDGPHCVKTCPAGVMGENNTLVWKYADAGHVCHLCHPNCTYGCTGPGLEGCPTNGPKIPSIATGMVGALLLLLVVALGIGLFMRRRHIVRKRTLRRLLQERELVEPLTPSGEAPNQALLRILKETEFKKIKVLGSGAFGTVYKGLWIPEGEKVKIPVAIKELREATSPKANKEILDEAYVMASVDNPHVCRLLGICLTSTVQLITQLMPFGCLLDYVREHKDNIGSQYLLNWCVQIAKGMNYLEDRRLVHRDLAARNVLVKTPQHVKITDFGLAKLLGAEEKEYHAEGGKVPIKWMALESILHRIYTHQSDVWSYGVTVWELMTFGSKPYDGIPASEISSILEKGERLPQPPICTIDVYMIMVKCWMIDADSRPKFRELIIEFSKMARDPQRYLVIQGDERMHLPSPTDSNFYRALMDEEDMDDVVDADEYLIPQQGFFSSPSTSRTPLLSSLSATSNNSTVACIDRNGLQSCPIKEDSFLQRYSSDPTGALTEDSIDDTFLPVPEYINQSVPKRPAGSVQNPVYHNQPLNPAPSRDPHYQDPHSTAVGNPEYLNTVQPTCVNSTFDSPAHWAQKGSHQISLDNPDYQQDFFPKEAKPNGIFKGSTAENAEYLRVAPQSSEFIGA
Assay [8] has as its target Follistatin-related protein 3 (Homo sapiens) (UniProt O95633). In words: FSTL3 binders on small-molecule microarrays, primary screen, biochemical, small-molecule microarray, 635 nm fluorescence (AID 1105).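 Also: score merges emission near 667 nm and signal to noise per printed spot across three slides.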 The settings on record: FSTL3 binding, higher = more signal.
Assay [9] deals with Dickkopf-related protein 1 (Homo sapiens) (UniProt O94907). Put plainly: DKK1 binders on small-molecule microarrays, primary screen, biochemical, small-molecule microarray, 635 nm fluorescence scan (AID 1106).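 Also: score merges emission near 667 nm with signal to noise over three replicate slides.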 The settings on record: DKK1 binding, higher = more signal.
Sequence of Dickkopf-related protein 1 (Homo sapiens) (O94907 whole entry, looked up): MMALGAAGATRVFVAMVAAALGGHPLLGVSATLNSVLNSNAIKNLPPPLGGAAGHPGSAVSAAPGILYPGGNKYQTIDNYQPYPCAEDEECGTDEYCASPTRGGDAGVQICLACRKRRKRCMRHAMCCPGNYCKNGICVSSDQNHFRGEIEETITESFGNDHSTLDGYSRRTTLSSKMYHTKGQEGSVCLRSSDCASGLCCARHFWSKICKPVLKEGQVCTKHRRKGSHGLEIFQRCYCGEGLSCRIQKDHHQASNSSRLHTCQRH
Assay [10] concerns Inhibin beta A chain (activin A). In words: INHBA (activin A) binders on microarrays, primary screen, biochemical, small-molecule microarray, 635 nm fluorescence scan (AID 1107).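 Also: mouse activin A protein probed at 4.33 µg/mL on printed slides; score merges bound-protein fluorescence near 667 nm with spot signal-to-noise.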 The settings on record: small-molecule microarray binding, higher = more signal.
Assay [11] concerns Human papillomavirus type 1a protein E7 (residues 44-93). In words: HPV1a E7 fragment binders on microarrays, primary screen, biochemical, small-molecule microarray, residues 44-93, 635 nm fluorescence (AID 1108).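 Also: E7 fragment applied at 1 µg/mL in TBST for 1 h at 4 C; score combines spot fluorescence with its signal to noise ratio.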 The settings on record: small-molecule microarray binding, fluorescence 635 nm; higher = more signal.
The nature of assay [12]: modulators of HCV replicon luciferase signal, primary screen, HCV replication inhibitor project, Huh7 cells, luciferase reporter (AID 1109).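 Also: huh7 hepatoma cells harbouring a luciferase neomycin HCV replicon reporter; luciferase luminescence as measure of HCV replicon replication; test concentration not given here.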 The settings on record: 48 h, higher = more signal. (In general: In antiviral work, replicon cells carry a viral genome segment that copies itself.)
Assay [13] deals with Left-right determination factor 2 (Homo sapiens) (UniProt O00292). In words: LEFTY2 binders on small-molecule microarrays, primary screen, biochemical, small-molecule microarray, 635 nm fluorescence scan (AID 1110). The note with it: LEFTY2 binding, higher = more signal.
Sequence of Left-right determination factor 2 (Homo sapiens) (O00292 whole entry, looked up): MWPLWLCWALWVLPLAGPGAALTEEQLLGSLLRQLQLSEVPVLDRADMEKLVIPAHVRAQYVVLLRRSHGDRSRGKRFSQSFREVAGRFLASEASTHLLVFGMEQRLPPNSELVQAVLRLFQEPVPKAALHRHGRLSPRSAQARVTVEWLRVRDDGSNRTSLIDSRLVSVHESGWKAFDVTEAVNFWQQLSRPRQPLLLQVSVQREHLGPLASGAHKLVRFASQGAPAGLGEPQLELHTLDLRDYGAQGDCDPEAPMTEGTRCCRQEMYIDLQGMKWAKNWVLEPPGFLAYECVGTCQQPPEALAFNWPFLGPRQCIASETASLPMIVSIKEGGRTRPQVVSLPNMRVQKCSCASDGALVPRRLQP
The target in assay [14] is Calmodulin-1 (Homo sapiens) (UniProt P0DP23). Put plainly: CALM1 binders on microarrays, EGTA buffer, profiling panel, biochemical, small-molecule microarray, Cy5-labelled CALM1 (AID 1111).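 Also: labelled calmodulin applied in Tris saline Tween buffer holding calcium plus EGTA and DTT.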 The note with it: Cy5-CALM1 binding fluorescence, higher = more signal.
Assay [15] shares this target. In words: calcium-bound CALM1 binders on microarrays, profiling panel, artefact control for SMM control-protein annotation, biochemical, small-molecule microarray, Cy5-labelled CALM1, plus calcium (AID 1112).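 Also: score merges spot fluorescence with signal to noise from triplicate slides.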 The settings on record: Cy5-CALM1 binding fluorescence, higher = more signal.
Assay [16] can be described thus: small-molecule microarray binders of probe aWnt5a, primary screen, biochemical, biotinylated probe, 635/667 nm fluorescence (AID 1113).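 Also: score merges 667 nm fluorescence intensity with signal-to-noise per printed feature.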 The settings on record: higher = more signal.
Assay [17] in a line: small-molecule microarray binders of probe aShh, primary screen, biochemical, biotinylated probe, 635/667 nm fluorescence (AID 1114).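 Also: probe is biotin-labelled aShh protein from a stem cell growth factor screen; measures binding of labelled protein to compounds printed on the slide; score merges feature fluorescence at 667 nm with signal-to-noise.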 The note with it: higher = more signal.
Assay [18] in a line: small-molecule microarray binders of probe aNog, primary screen, biochemical, biotinylated probe, 635/667 nm fluorescence (AID 1115).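 Also: probe is biotinylated aNog protein used at 0.15 µg/mL for 1 h at 4 C; z-score combines 667 nm fluorescence of each spot with its signal to noise.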 The note with it: higher = more signal.
In assay [19] the target is Torsin-1A-interacting protein 1 (Homo sapiens) (UniProt Q5JTV8). In words: LAP1 binders from COS7 cell lysate, primary screen, small-molecule microarray, 635/667 nm fluorescence (AID 1116). The note with it: COS7-hLAP1 lysate binding, 635 nm fluorescence, higher = more signal.
Sequence of Torsin-1A-interacting protein 1 (Homo sapiens) (Q5JTV8 whole entry, looked up): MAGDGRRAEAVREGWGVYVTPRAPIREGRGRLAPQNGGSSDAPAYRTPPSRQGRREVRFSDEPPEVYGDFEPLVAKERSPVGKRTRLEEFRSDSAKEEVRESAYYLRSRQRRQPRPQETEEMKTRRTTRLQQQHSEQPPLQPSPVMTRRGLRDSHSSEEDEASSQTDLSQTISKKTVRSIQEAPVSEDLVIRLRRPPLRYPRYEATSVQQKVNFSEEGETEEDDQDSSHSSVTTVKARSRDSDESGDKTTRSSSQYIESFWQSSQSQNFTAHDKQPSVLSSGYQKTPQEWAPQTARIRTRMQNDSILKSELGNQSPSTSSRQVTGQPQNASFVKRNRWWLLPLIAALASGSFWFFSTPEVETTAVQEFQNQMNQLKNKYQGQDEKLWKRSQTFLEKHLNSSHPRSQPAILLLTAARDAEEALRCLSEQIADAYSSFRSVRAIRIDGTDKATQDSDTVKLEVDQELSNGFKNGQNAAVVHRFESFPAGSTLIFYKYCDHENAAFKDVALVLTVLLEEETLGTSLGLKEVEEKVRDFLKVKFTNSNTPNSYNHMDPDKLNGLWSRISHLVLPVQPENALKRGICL
In assay [20] the target is Alpha-bungarotoxin (Bungarus multicinctus) (UniProt P60615). Put plainly: alpha-bungarotoxin binders on microarray, profiling panel, artefact control for SMM control protein annotation, biochemical, small-molecule microarray, Alexa647 label, 635/667 nm fluorescence (AID 1117). The note with it: alpha-BTX-A647 binding fluorescence, higher = more signal.
Sequence of Alpha-bungarotoxin (Bungarus multicinctus) (P60615 whole entry, looked up): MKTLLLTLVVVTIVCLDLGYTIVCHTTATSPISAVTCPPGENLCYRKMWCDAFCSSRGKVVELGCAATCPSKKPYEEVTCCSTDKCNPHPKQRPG

Structures are written as SMILES. Activity calls are given as the source filed them.

Sequence of Follistatin-related protein 3 (Homo sapiens) (O95633 whole entry, looked up): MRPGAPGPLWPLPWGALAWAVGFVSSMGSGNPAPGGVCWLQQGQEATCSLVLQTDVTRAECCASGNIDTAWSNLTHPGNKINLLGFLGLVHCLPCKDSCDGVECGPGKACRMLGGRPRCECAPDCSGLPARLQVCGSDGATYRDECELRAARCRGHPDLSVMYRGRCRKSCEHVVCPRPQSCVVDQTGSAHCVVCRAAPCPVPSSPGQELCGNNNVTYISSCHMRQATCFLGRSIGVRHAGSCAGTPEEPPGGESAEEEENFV

Take `CC(C)=CCCC(C)=CC(O)C1C=CC2C(=O)NC(=O)C2N1Nc1ccccn1` (stereo not given): the composite z-score in [1] was 1.52; in [2], 0.0536; in assay [3] it was -0.319; in [5] it was 1.46; in assay [6], 1.29; in assay [7], 1.68. Also, the composite z-score is 1.55 in assay [8]; 1.76 in assay [9]; 1.6 in assay [10]; 1.13 in assay [11]; 1.45 in assay [13]; -0.188 in [14]. Moreover, the composite z-score was -1.15 in assay [15]; 0.176 in [16]; -0.153 in assay [17]; -0.0116 in assay [18]; 1 in [19]; 1.2 in [20]. Moreover, the z-score in assay [4] was -0.121 (inactive); in [12], -0.156.
With `O=C1N(Cc2ccccc2)c2ccccc2C[C@@]12COC(c1ccc(OCCCO)cc1)=N2`, the composite z-score is 1.32 in assay [1]; 1.79 in [2]; 1.12 in assay [3]; 0.596 in [5]; 1.31 in assay [6]; -0.433 in assay [7]. Further, the composite z-score in assay [8] was 0.0633; in [9] it was -0.318; in assay [10], 1.13; in assay [11], 1.24; in assay [13], -0.56; in [14], 0.993. In addition, the composite z-score amounted to 0.749 in [15]; 0.02 in assay [16]; 0.0018 in assay [17]; 1.39 in assay [18]; 1.58 in assay [19]; 0.802 in [20]. The z-score in assay [4] was -0.136 (inactive); in assay [12] it was -1.08.
In the case of `Cc1ccc(C(C)CC(O)C2C=CC3C(=O)N(C)C(=O)C3N2Nc2ccccc2)o1` (stereo not given), the composite z-score in assay [1] was determined as 0.84; in assay [2], 0.169; in assay [3] it was 0.778; in assay [5] it was 1.19; in assay [6], 1.25; in assay [7], 1. Also, the composite z-score in assay [8] was 1.39; in assay [9] it was 0.593; in [10], 0.989; in [11] it was 1.4; in [13] it was 0.79; in [14], 0.0895. For the same compound, the composite z-score was -0.0452 in [15]; -0.0057 in [16]; -0.0769 in assay [17]; -0.213 in assay [18]; 0.163 in assay [19]; 0.6 in [20]. Further, the values for the z-score in [4] and in assay [12] were 1.27 (inactive) and -0.955, respectively.
As to `COc1ccc(CCNC(=O)[C@@H]2c3ccccc3C(=O)N(Cc3ccccc3OC)[C@H]2c2ccc(CO)cc2)cc1`, the composite z-score was 1.1 in assay [1]; -0.381 in assay [2]; 0.508 in assay [3]; 0.454 in assay [5]; 0.931 in assay [6]; 0.0744 in assay [7]. The composite z-score is 0.172 in [8]; 0.0163 in assay [9]; 0.414 in [10]; 1.16 in assay [11]; -0.321 in [13]; 0.527 in assay [14]. Further, the composite z-score was -0.103 in assay [15]; -0.0398 in [16]; -0.423 in assay [17]; 0.938 in assay [18]; 0.966 in assay [19]; 0.75 in assay [20]. Also, the results for the z-score in [4] and in assay [12] were 0.295 (inactive) and -1.27, respectively.
With `C=CCOC(=O)[C@@H]1[C@H]2C(=O)O[C@H](c3ccccc3)[C@H](c3ccccc3)N2[C@H](c2ccc(OCCOC(=O)[C@H]3C[C@H]4C(=O)NCC(=O)N4[C@H]3c3cccc(OCCO)c3)cc2)[C@@]12C(=O)Nc1ccc(I)cc12`, the composite z-score came out at 1.53 in [1]; 0.512 in assay [2]; 0.494 in [3]; 0.742 in assay [5]; 1.36 in assay [6]; 0.725 in [7]. Moreover, the composite z-score in assay [8] amounted to 1.23; in [9], 1.11; in assay [10] it was 0.118; in [11] it was 0.534; in assay [13] it was 0.553; in [14], 1.33. Besides, the composite z-score was 0.0237 in [15]; -0.0327 in assay [16]; 0.147 in [17]; -0.381 in assay [18]; 1.61 in assay [19]; 1.39 in [20]. Besides, the z-score in [4] was 0.789 (inactive); in assay [12], -0.582.
Turning to `CC1CC/C=C\[C@H]2OC34C=CCN(c5ccc(Cl)cc5)C(=O)[C@H]3N(CCCCCCO)C(=O)[C@]4(C)C2C(=O)O1` (stereo not given in full), the composite z-score in assay [1] was 0.597; in assay [2], -0.13; in [3], 0.747; in [5], -0.533; in assay [6], -0.594; in assay [7], -0.726. For the same compound, the composite z-score in assay [8] is -0.931; in assay [9], -1.43; in assay [10] it was 0.0845; in assay [11], 0.0258; in assay [13] it was -1.56; in assay [14] it was -0.249. For the same compound, the composite z-score in assay [15] is 0.864; in assay [16], -0.262; in assay [17], -0.138; in assay [18], 0.0112; in [19] it was -0.377; in assay [20], -0.856. Besides, the results for the z-score in assay [4] and in assay [12] were 0.104 (inactive) and -0.0973, respectively.
